{"source": "PubChem BioAssay AID1347422", "about": "(Sanford-Burnham Center for Chemical Genomics, 2020)", "note": "The full ranking holds about 1,000 compounds; the median of “thermal shift dTm” is about 0.19, and the highest 2% start at about 1.7. The entries come from a sample that favours the highest values as a whole. Activity calls are given as the source filed them.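 How the source made its calls: active means mean rise in melting temperature of at least 1 degC over same-plate control wells; inactive means below that, where a call was filed.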", "data": [{"target": "Sulfhydryl oxidase 1 (Homo sapiens) (UniProt O00391)", "sequence (O00391 whole entry, looked up)": "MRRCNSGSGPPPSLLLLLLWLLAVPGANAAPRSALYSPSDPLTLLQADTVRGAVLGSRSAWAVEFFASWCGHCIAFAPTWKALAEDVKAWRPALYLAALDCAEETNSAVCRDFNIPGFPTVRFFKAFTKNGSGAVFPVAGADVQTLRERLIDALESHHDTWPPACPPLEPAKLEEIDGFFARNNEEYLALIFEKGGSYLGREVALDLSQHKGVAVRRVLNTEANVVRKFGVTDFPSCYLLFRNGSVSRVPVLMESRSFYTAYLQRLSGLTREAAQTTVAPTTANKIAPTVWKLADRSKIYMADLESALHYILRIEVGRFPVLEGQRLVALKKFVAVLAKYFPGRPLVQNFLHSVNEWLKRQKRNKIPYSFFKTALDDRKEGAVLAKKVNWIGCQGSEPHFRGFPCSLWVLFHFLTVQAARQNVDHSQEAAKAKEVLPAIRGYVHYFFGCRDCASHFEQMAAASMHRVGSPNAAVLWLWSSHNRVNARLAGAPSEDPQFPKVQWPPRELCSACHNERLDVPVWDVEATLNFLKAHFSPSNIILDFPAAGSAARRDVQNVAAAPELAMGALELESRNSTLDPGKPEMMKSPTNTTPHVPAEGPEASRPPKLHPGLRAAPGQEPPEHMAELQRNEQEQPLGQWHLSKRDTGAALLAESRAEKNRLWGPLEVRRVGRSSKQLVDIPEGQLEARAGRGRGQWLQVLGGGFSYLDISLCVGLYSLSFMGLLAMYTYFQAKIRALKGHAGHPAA", "assay": "QSOX1 binders by thermal stabilization, confirmation, QSOX1 inhibitor project, biophysical, protein thermal shift, single concentration (AID 1347422);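 further: dTm is compound Tm minus mean Tm of DMSO-only wells on that plate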", "details": "recombinant hQSOX1 thermal shift, Sypro Orange, at 25 µM, stronger effect = higher value", "values": [{"compound": "Oc1ccccc1C=Nc1ccc(Cc2ccc(N=Cc3ccccc3O)c(O)c2)cc1O", "thermal shift dTm": "0.01 °C"}, {"compound": "Cc1nc(N)sc1-c1nnc(Nc2ccccc2)s1", "thermal shift dTm": "2.14 °C (active)"}, {"compound": "O=C(/C=C/c1ccc(Cl)cc1)Nc1cccnc1", "thermal shift dTm": "2.02 °C (active)"}, {"compound": "COc1ccc2nc(NC(=O)c3ccc(C)o3)sc2c1", "thermal shift dTm": "0.04 °C"}, {"compound": "CC1=Nc2ccccc2/C1=C/c1c(O)n(Cc2ccco2)c(=O)[nH]c1=O", "thermal shift dTm": "0.93 °C"}, {"compound": "CCOc1ccccc1C1C(C#N)=C(N)Oc2cc(N(C)C)ccc21", "note": "(centres undefined)", "thermal shift dTm": "0.29 °C"}, {"compound": "C=C(C)COc1ccc(NC(=O)c2cccnc2)cc1", "thermal shift dTm": "0.13 °C"}, {"compound": "Cc1ccc(C(=O)Nc2nc(-c3ccccc3)c(C)s2)s1", "thermal shift dTm": "0.01 °C"}, {"compound": "O=C(Nc1ccc(Cl)cn1)c1cccc(NC(=O)c2cccs2)c1", "thermal shift dTm": "0.37 °C"}, {"compound": "COc1cccc(NC(=O)Nc2cc(C)ccc2F)c1", "thermal shift dTm": "0 °C"}, {"compound": "O=S1(=O)CC2C(C1)N(c1cccc(C(F)(F)F)c1)C(=S)N2c1ccccc1", "note": "(centres undefined)", "thermal shift dTm": "-0.16 °C (inactive)"}, {"compound": "Cc1ccc(NC(=O)NCc2nc(-c3ccccc3Cl)no2)cc1", "thermal shift dTm": "0.2 °C"}, {"compound": "CCCc1cc(C(=O)Nc2ccc3[nH]ncc3c2)cs1", "thermal shift dTm": "2.61 °C (active)"}, {"compound": "CCOc1ccc(Nc2nnc(C)s2)cc1", "thermal shift dTm": "0.28 °C"}, {"compound": "CCOc1ccc(C(=O)Nc2cc(C)ccn2)cc1[N+](=O)[O-]", "thermal shift dTm": "0.43 °C"}, {"compound": "CC(=O)Oc1ccc(-c2csc(Nc3ccccc3F)n2)cc1", "thermal shift dTm": "0.35 °C"}, {"compound": "O=C(C#Cc1ccccc1)Nc1ccc2c(c1)OCCO2", "thermal shift dTm": "0.24 °C"}, {"compound": "O=C(Nc1cccc(-c2ccco2)c1)C1CCN(C(=O)CCc2ccco2)CC1", "thermal shift dTm": "1.03 °C (active)"}, {"compound": "COc1ccc(-c2csc(NC(=O)c3ccc(Cl)s3)n2)cc1", "thermal shift dTm": "0.05 °C"}, {"compound": "CCc1ccc(C(=O)Nc2cccc(NC(=O)c3ccco3)c2)cc1", "thermal shift dTm": "2.18 °C (active)"}, {"compound": "CCOc1ccc(NC(=O)Nc2cnccn2)cc1", "thermal shift dTm": "0.09 °C"}, {"compound": "Cc1nc(-c2cccc(NC(=O)c3cccc(F)c3)c2)cs1", "thermal shift dTm": "3.41 °C (active)"}, {"compound": "CCN(C(=O)Nc1ccc(Cl)cc1)c1nnc(-c2ccccc2)s1", "thermal shift dTm": "0.16 °C"}, {"compound": "Cc1sc(NC(=O)C#Cc2ccccc2)c(C(N)=O)c1C", "thermal shift dTm": "0.33 °C"}, {"compound": "Cc1cc(Br)cc(C)c1NC(=O)/C=C/c1ccco1", "thermal shift dTm": "0.52 °C"}, {"compound": "C=CCN1C(=O)C(c2c(C)[nH]c3ccccc23)(c2c(C)[nH]c3ccccc23)c2ccccc21", "thermal shift dTm": "1.05 °C (active)"}, {"compound": "O=S(=O)(NCCC1=CCCCC1)c1ccc(Cl)s1", "thermal shift dTm": "0.17 °C"}, {"compound": "CN(C(=O)Nc1ccc(F)cc1)c1ccccc1", "thermal shift dTm": "-1.43 °C (inactive)"}, {"compound": "COc1ccc(S(=O)(=O)NC(C)C2C3CC4CC(C3)CC2C4)cc1", "note": "(centres undefined)", "thermal shift dTm": "-0.18 °C (inactive)"}, {"compound": "COc1ccc(CCC(=O)Nc2nc3ccc(S(C)(=O)=O)cc3s2)cc1", "thermal shift dTm": "0.35 °C"}, {"compound": "O=C(Nc1ccc(Cl)cc1)Nc1cccc(C(=O)NCc2ccco2)c1", "thermal shift dTm": "3.11 °C (active)"}, {"compound": "O=C(NCCO)Nc1ccc(Cl)c(Cl)c1", "thermal shift dTm": "0 °C (inactive)"}, {"compound": "O=C(/C=C/c1ccc(F)cc1)Nc1ccncc1", "thermal shift dTm": "0.57 °C"}, {"compound": "O=C(Nc1nccs1)c1ccc(-c2cccc(Cl)c2Cl)o1", "thermal shift dTm": "0.19 °C"}, {"compound": "COc1ccc(NC(=O)c2ccc(Cl)s2)cc1OC", "thermal shift dTm": "0.19 °C"}, {"compound": "CCOc1ccc(NC(=O)Nc2cc(OC)c(OC)c(OC)c2)cc1", "thermal shift dTm": "1.64 °C (active)"}, {"compound": "C(=C\\c1nnc(-c2ccccc2)o1)/c1cc2ccccc2o1", "thermal shift dTm": "0.18 °C"}, {"compound": "COc1ccc(Cl)cc1Nc1nc(-c2ccccn2)cs1", "thermal shift dTm": "0.1 °C"}, {"compound": "O=C(NCCC1=CCCCC1)Nc1cccc(F)c1", "thermal shift dTm": "0.19 °C"}, {"compound": "COc1ccc(-c2c(-c3ccc(OC)c(C)c3O)n[nH]c2C(F)(F)F)cc1", "thermal shift dTm": "0.76 °C"}, {"compound": "CCOc1ccc(NC(=O)Nc2cc(C)ccc2F)cc1", "thermal shift dTm": "2.42 °C (active)"}, {"compound": "CCOc1ccc(C(=O)Nc2cccc(-c3csc(C)n3)c2)cc1", "thermal shift dTm": "-0.65 °C (inactive)"}, {"compound": "CCc1ccc(NC(=O)Nc2cc(F)ccc2F)cc1", "thermal shift dTm": "-15.7 °C (inactive)"}, {"compound": "Cc1nonc1CC(=O)N1CCc2ccc(NC(=O)Cc3ccccc3F)cc2C1", "thermal shift dTm": "0.29 °C"}, {"compound": "O=C(Nc1n[nH]c(-c2ccccc2)n1)N1CCC2(C=Cc3ccccc32)CC1", "thermal shift dTm": "0.09 °C"}, {"compound": "O=C(Nc1cccc(Br)c1)C1C2C3CCC(C3)C12", "note": "(centres undefined)", "thermal shift dTm": "0.21 °C"}, {"compound": "CC(NC(=O)c1ccc(-c2cc(Cl)ccc2Cl)o1)c1ccccc1", "note": "(centres undefined)", "thermal shift dTm": "0.07 °C"}, {"compound": "Cc1cc(C(=O)OCC(=O)Nc2ccc(Cl)cc2)c2ccccc2n1", "thermal shift dTm": "-0.03 °C (inactive)"}, {"compound": "CCc1cc(-c2n[nH]c(C)c2Oc2ccc(F)cc2)c(O)cc1OC", "thermal shift dTm": "0.02 °C"}, {"compound": "Cc1noc(NS(=O)(=O)c2ccc(NC(=O)Nc3ccc(Cl)cc3)cc2)c1C", "thermal shift dTm": "0.7 °C"}, {"compound": "Cc1ccc(NC(=O)N2CCC(Cc3ccccc3)CC2)cc1", "thermal shift dTm": "0.07 °C"}, {"compound": "Cc1cc(C)nc(NS(=O)(=O)c2ccc(NC(=O)c3cccs3)cc2)n1", "thermal shift dTm": "2.92 °C (active)"}, {"compound": "O=c1nc2n(c3cc(Cl)ccc13)CC(O)=C2c1ccccc1", "thermal shift dTm": "1.08 °C (active)"}, {"compound": "CC(NS(=O)(=O)c1ccc(Cl)cc1)C1C2CC3CC(C2)CC1C3", "note": "(centres undefined)", "thermal shift dTm": "0.05 °C"}, {"compound": "O=C(Nc1ccc(Cl)cc1)Nc1ccc(S(=O)(=O)Nc2ncccn2)cc1", "thermal shift dTm": "1.03 °C (active)"}, {"compound": "CCCc1cc(=O)[nH]c(N2CCN(Cc3ccc4c(c3)OCO4)CC2)n1", "thermal shift dTm": "0.02 °C"}, {"compound": "CC(=O)Nc1ccc(NC(=O)CCc2nc(-c3ccccc3)no2)cc1", "thermal shift dTm": "0.14 °C"}, {"compound": "CCCC(=O)Nc1cccc(NC(=O)/C=C/c2ccc(Cl)cc2)c1", "thermal shift dTm": "-31.6 °C (inactive)"}, {"compound": "CCOc1ccc(/C=C/C(=O)Nc2ccc(OC)cc2OC)cc1", "thermal shift dTm": "0.02 °C"}, {"compound": "O=C(CCCc1c[nH]c2ccccc12)NCCOc1ccc(Cl)cc1", "thermal shift dTm": "-0.03 °C (inactive)"}, {"compound": "NC(=O)c1ccc(NC(=O)c2cccc(C(F)(F)F)c2)cc1", "thermal shift dTm": "0.7 °C"}, {"compound": "FC(F)(F)c1ccc(Cl)c(Nc2nnc(-c3ccncc3)s2)c1", "thermal shift dTm": "0.77 °C"}, {"compound": "C=CCSC1=N/C(=C\\c2ccc(-c3cccc(Cl)c3)o2)C(=O)S1", "thermal shift dTm": "0.63 °C"}, {"compound": "Cc1ccc(Nc2nc(C3CC(CC(C)C)C(=O)O3)cs2)cc1", "note": "(centres undefined)", "thermal shift dTm": "-0.09 °C (inactive)"}, {"compound": "Cc1ccc(-c2cn(S(=O)(=O)c3cccc4nsnc34)nc2N)cc1", "thermal shift dTm": "0.1 °C"}, {"compound": "CC(=O)Nc1cccc(NC(=O)COc2ccc(F)cc2Cl)c1", "thermal shift dTm": "0 °C (inactive)"}, {"compound": "O=C(Nc1cccc(NC(=O)c2ccco2)c1)c1cccc(F)c1", "thermal shift dTm": "1.39 °C (active)"}, {"compound": "Cc1ccc(Nc2nc(-c3sc(C)nc3C)cs2)nc1", "thermal shift dTm": "0.16 °C"}, {"compound": "CCc1ccc(NC(=O)COc2ccccc2F)cc1", "thermal shift dTm": "0.24 °C"}]}]}
